Source: PubChem BioAssay AID703 (NMMLSC, 2007)
A number with no mark means an inactive call. No rule for the calls is given here.

biological target: Integrin alpha-4 (Homo sapiens) (UniProt P13612); assay: enhancers of LDV-FITC binding to VLA-4, dose response, cell-based, flow cytometry (AID 703); conditions: Jurkat cells, hits give high values
Sequence (P13612 whole entry, looked up): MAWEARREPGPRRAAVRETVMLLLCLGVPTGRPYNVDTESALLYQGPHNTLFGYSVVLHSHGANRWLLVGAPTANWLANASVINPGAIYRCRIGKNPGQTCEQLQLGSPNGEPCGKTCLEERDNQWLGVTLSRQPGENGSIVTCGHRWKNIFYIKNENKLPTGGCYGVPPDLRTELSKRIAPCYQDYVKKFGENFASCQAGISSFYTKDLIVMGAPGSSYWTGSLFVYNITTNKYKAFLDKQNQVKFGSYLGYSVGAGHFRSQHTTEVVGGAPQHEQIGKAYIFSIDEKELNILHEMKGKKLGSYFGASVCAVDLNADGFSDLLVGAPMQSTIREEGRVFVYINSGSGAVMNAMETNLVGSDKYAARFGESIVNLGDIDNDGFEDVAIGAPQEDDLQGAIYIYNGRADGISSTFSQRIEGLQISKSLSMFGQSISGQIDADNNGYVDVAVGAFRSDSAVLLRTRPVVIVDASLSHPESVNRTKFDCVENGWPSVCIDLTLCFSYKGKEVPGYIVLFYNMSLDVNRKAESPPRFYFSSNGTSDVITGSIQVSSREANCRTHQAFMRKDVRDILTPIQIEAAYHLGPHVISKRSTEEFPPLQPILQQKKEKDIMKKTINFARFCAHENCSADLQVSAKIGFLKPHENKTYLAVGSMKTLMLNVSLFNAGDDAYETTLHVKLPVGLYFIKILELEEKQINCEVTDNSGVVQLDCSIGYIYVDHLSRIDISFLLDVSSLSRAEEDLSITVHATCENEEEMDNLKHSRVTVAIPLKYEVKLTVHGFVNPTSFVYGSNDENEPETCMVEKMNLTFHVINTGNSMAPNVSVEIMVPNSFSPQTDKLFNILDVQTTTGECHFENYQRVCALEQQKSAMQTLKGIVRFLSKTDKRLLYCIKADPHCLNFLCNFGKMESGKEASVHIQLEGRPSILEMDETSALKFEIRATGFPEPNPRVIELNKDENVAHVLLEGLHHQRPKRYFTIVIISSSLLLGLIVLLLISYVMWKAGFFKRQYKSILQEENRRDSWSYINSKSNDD

Compound | activation at 0 C
N#Cc1c(N2CCCC2)nc(N)c2c(N)nc(N3CCCC3)cc12 | 0
CCCCC[C@H](O)/C=C/[C@H]1C=CC(=O)[C@@H]1C/C=C\CCCC(=O)O | 0
COC(=O)C1CCN(C(=O)NC(C)(C)C)CC1 | 0
CN(C)CCCN1c2ccccc2Sc2ccc(C(F)(F)F)cc21 | 0
